Experimental data from PubChem BioAssay (NCI).
Compounds without any hit were thinned out: in the full panel of roughly 79,000, 15% have a hit. Unmarked numbers belong to inactive results. Active and inactive are the calls of the source. Rule as the data show it: active = growth inhibition above about 70%; inactive = the rest.

How the values were obtained:
[1] = NCI Yeast Anticancer Drug Screen. Data for the rad50 strain (AID 155);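 also: 0% = growth of vehicle-only cultures of the same strain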; details: S. cerevisiae rad50 strain growth inhibition; at 50.0 µM; hits give high values
Summary of the method: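 A DNA repair-deficient yeast mutant serves as the test organism; compound-induced growth inhibition is calculated against vehicle-treated cells.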

[2] = NCI Yeast Anticancer Drug Screen. Data for the mec2-1 strain (AID 157); details: S. cerevisiae mec2-1 strain, at 50.0 µM, hits give high values
Summary of the method: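 Test agents were screened against the mec2-1 yeast strain, with defined DNA repair or cell cycle alteration. Growth was scored as inhibition against vehicle-only controls.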

[3] = NCI Yeast Anticancer Drug Screen. Data for the sgs1 mgt1 strain (AID 161);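 also: 0% = growth of cultures given vehicle only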; details: S. cerevisiae sgs1 mgt1 strain, at 50.0 µM, hits give high values
Summary of the method: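 Test agents were incubated with a DNA-repair-mutant yeast strain. Growth was then read and compared against vehicle-treated controls.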

[4] = NCI Yeast Anticancer Drug Screen. Data for the cln2 rad14 strain (AID 165);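 also: 0% = growth equal to vehicle treated cultures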; details: S. cerevisiae cln2 rad14 strain, at 50.0 µM, hits give high values
Summary of the method: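 Growth of compound-exposed yeast (cln2 rad14 genotype) measured and expressed as inhibition relative to vehicle.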

[5] = NCI Yeast Anticancer Drug Screen. Data for the bub3 strain (AID 167); details: S. cerevisiae bub3 mutant strain, at 50.0 µM, hits give high values
Summary of the method: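 Inhibition values come from growth of compound-treated mutant yeast normalised to vehicle-treated controls.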

[6] = NCI Yeast Anticancer Drug Screen. Data for the mlh1 rad18 strain (AID 175); details: S. cerevisiae mlh1 rad18 strain growth inhibition; at 50.0 µM; hits give high values
Summary of the method: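 In this whole-cell yeast screen, a strain with altered DNA damage repair is challenged with compound, and its growth is measured against matched vehicle-treated controls.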

Row | Structure (SMILES) | growth inhibition [1] [%] | growth inhibition [2] [%] | growth inhibition [3] [%] | growth inhibition [4] [%] | growth inhibition [5] [%] | growth inhibition [6]
1 | CCOC(=O)Oc1ccc(C(=O)Oc2ccccc2)cc1OC | 18.1 | 4.1 | 12.9 | -48.8 | 42.1 | 10%
2 | Cc1cc(=O)n2nc(SCc3ccccc3)sc2n1 | 11.3 | 8.2 | 28.9 | 1.9 | 3.5 | -8.95%
3 | CC(C)(C)/[N+]([O-])=C/C1(C2(/C=[N+](\[O-])C(C)(C)C)Cc3ccccc3C2=O)Cc2ccccc2C1=O (centres undefined) | 29.8 | 3.75 | 3.05 | 15.6 | 7.15 | 31.9%
4 | CN(C)c1ccc(C=Nc2cc(S(=O)(=O)O)cc3cc(S(=O)(=O)O)cc(O)c23)cc1 | -22.9 | -9.7 | -14.7 | 31.6 | 12.4 | 8.85%
5 | O=c1c2cc3c(cc2[nH]c2ncccc12)OCO3 | -12.8 | 0.65 | 2.85 | 13.8 | -2.55 | 26.3%
6 | COc1cc2cc3c(c(O)c2c(O)c1/C=C/C(C)C)C(=O)CC(C)(OC(C)=O)C3 (centres undefined) | 36.3 | 8.95 | 36.5 | 30.4 | 18.8 | 74.2% (active)
7 | O=c1[nH]c2ccc([N+](=O)[O-])cc2nc1/C=C(\O)c1ccccc1 | -9.85 | 14.3 | -24.4 | -31.1 | 3.75 | -46.5%
8 | O=c1[nH]c2cc(Cl)ccc2nc1/C=C(\O)c1ccco1 | 7.55 | -10.4 | -16.1 | 10.3 | -33.6 | 13.3%
9 | COc1ccc(NC(C)=O)c(O)c1C | -0.6 | 2.15 | -17 | -25.4 | -3.7 | -12.7%
10 | NNC(=O)N/N=C/c1cccc(O)c1 | -11.7 | -2.35 | -21.4 | -12.1 | 1.1 | -19.4%
11 | COc1c2occc2cc2ccc(=S)oc12 | 13.2 | -10.4 | 7.35 | -4.6 | -19.9 | 23.1%
12 | COc1cccc(C(=O)NNC(=O)c2ccc3ccccc3c2)c1 | 13.2 | 4.55 | -2.45 | 6.55 | 3.9 | 7.95%
13 | Cc1ccc(Nc2nc(NS(=O)(=O)c3cc(C)c(Cl)cc3S)n(C)n2)cc1 | -15.1 | -33.5 | -29.7 | -7.1 | -32.9 | -21.8%
14 | CSC(SC)=C1CCCC(=C(SC)SC)C1=O | -6.95 | -9.3 | -9.55 | 6.95 | -0.45 | -8.9%
15 | O=C1CCSC(=S)N1c1ccc(F)cc1 | 7.15 | -1.4 | 2.2 | -32.5 | -22.9 | 6.2%
16 | OC1CCSc2ccccc21 (centres undefined) | 28.6 | 10.3 | 23.9 | 9.7 | 23.6 | 23.2%
17 | [O-][n+]1cc[n+]([O-])c2cc(O)ccc21 | -13.5 | -25.1 | 3.8 | -20.1 | 1.1 | 10.7%
18 | CN(C)Cc1cc(C(=O)/C=C/c2ccc(Cl)cc2Cl)cc(CN(C)C)c1O | 6.4 | -12.8 | 8.55 | -51.4 | 8.85 | 13.8%
19 | C/C(=C\c1ccccc1)c1ccccc1 | -47.8 | 1.9 | -3.75 | -30.4 | 2.1 | 8.45%
20 | Cc1cnc(Sc2ncccn2)c([N+](=O)[O-])c1 | -7.05 | -15 | -2.1 | -28.4 | -31.1 | -17.9%
21 | CCCCCCCCCC(CC(OC)OCC)OC (centres undefined) | 10.7 | 4.25 | 5.9 | -13.8 | -2.7 | -24.6%

Row | Structure (SMILES) | growth inhibition [1] [%] | growth inhibition [2] [%] | growth inhibition [3] [%] | growth inhibition [4] [%] | growth inhibition [5] [%] | growth inhibition [6]
22 | COC(=O)C1CCC(=O)C(Sc2ccccc2)C1 (centres undefined) | 25.1 | -11.9 | 18.4 | 6 | 32.1 | 28.4%
23 | O=C1C(O)C(c2ccccc2)c2ccccc2N1c1ccccc1 (centres undefined) | 2.2 | 5.35 | 1.8 | -5.9 | -9.75 | 15.1%
24 | O=C(O)c1cccn1-c1ccccc1 | -4.05 | -24.6 | -1.55 | -21.1 | -10.2 | -15.6%
25 | Cc1c2c(n3c(nc4ccccc43)c1C#N)SCC2 | -51.3 | -49.3 | -44.5 | -8.5 | -22 | -17.5%
26 | CN(C)CCOC(=S)S | 1.85 | -0.4 | -9.3 | 1.5 | 10.3 | -1%
27 | COc1ccc(/C=[N+](\[O-])[C@H](COCc2ccccc2)c2ccccc2)cc1 | 18.4 | -18.3 | 0.05 | -1.6 | 6.6 | 4.3%
28 | Oc1nc2nc[nH]n2c1N=Nc1ccccc1 | -22.7 | -12.9 | -7.5 | -12.5 | 10.3 | 6.9%
29 | Cc1cc(/C=N/N2CCN(/N=C/c3cc(C)n(-c4ccccc4)c3C)CC2)c(C)n1-c1ccccc1 | 2.5 | -9.15 | -2.7 | -27.9 | -2.95 | -13.6%
30 | CC(C)(C)OC(=O)Cc1ccc2c(ccn2Cc2ccccc2)c1 | -26.2 | -29.6 | -10.9 | -22.1 | 4.65 | -20%
31 | O=c1[nH]cnc2c1cnn2Cc1ccccc1 | 4.1 | -4.85 | 1.2 | 2.1 | 26.1 | 1.95%
32 | CC1(O)OC(=O)c2ccc3ccccc3c21 (centres undefined) | -11.4 | -19.9 | -9.35 | 14.9 | -20.8 | 11%
33 | COc1ccc(CSC(=S)Nc2ccc(F)c(C)c2)cc1 | 20.8 | 14.4 | 17.1 | 28.1 | 5.1 | 10.6%
34 | CC1(O)CC2C(CC1SCCO)C2(C)C (centres undefined) | -30.4 | -10.8 | -42.1 | -11.1 | -56 | -30.5%
35 | CSc1ncnc2c1ncn2CCC(=O)O | -33.9 | 11.4 | -42.1 | 8.8 | -13.9 | -19.4%
36 | COc1ccc(C(=O)/C=C/c2ccccc2)c(O)c1OC | -7.45 | -1.85 | 8.1 | -0.95 | 9.95 | -7.1%
37 | COC1=CCC=C(C(C)(C)C)C1 | -45.8 | -22.6 | -10.5 | -32.1 | -12.2 | 21.7%
38 | O=C1OCC(O)=C1C(c1ccc(Cl)cc1)c1cc2c(cc1O)OCO2 (centres undefined) | -19.9 | -16.7 | -28.1 | -16.3 | 0.05 | -37.5%
39 | CCN(CC)CCn1c2c3ccccc3ccc2c2oc(=O)c3ccccc3c21 | -13.8 | 6.6 | -14.1 | 19.4 | -7.5 | 7.8%
40 | OC(CN1CCc2ccccc2C1)c1ccccc1 (centres undefined) | 42.5 | 8.05 | 49 |  | 39.4 | 35.8%
41 | O=C1C2CCC(C2)C1CN1CCOCC1 (centres undefined) | -10.7 | 3.25 | -1.25 |  | -7.35 | -7.35%
